Most compounds without a hit are left out; they make up all but 0.8% or so of the library.
TRHR PAM = TRH receptor (human) allosteric enhancement | actives 0.66% (n = 360,000) | TRHR cells, fluo-8 calcium fluorescence, EC20 TRH enhancement | P34981 | enhancement, % at 2 µM; in the data active = enhancement above about 30%; also: 0% is about no effect
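TRHR-expressing cells loaded with fluo-8 calcium dye were read kinetically (ex 480/em 530) during compound addition, then stimulated with an EC20 of TRH (10 nM final). Enhancement of the Gq-mediated intracellular calcium response was scored.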
TRHR agonist = TRH receptor (human) agonism; P34981; TRHR cells, calcium flux fluo-8, FDSS agonist mode; activation, % at 2 µM; actives 0.18% (n = 360,000); AID 493084; in the data active = activation above about 30%; also: 0% is about no effect
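Fluo-8-loaded TRHR cells; 10 s baseline, compound added, kinetic Ca2+ fluorescence read 1/s, agonist mode.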
TRPML1 inh = human mucolipin-1 channel inhibition; activity change, negative = inhibition, % (concentration not given with the values); AID 624415; actives 0.02% (n = 390,000); TRPML1-inducible cells, Ca2+ dye fluorescence, FDSS; stronger effect = lower value; inhibition of EC80 agonist-evoked calcium signal; Q9GZU1; in the data active = activity change below about -50%;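 also: stimulus is agonist 54-4 at its EC80 concentration; % is scaled to controls: 0 for no effect and ±100 for the full control effect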
Target sequence (Q9GZU1 whole entry, looked up): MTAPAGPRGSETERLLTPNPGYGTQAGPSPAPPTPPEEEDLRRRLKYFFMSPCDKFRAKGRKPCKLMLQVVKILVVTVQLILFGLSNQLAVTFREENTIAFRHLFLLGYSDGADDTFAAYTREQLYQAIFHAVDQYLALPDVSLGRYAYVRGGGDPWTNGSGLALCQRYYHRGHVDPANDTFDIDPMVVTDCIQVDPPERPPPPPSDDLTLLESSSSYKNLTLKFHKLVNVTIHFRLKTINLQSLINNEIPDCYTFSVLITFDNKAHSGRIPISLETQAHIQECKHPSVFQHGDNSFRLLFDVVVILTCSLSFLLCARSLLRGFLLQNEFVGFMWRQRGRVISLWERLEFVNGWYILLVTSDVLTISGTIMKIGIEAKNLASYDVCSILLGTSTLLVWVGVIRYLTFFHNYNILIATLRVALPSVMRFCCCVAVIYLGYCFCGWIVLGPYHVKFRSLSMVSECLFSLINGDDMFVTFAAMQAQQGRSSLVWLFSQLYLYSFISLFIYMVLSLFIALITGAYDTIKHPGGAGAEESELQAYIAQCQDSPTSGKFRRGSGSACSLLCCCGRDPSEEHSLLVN
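Tet-induced TRPML1-DL cells loaded with Ca8 no-wash calcium dye were read kinetically on FDSS. Compound addition was followed by EC80 agonist 54-4 (4 uM final); inhibition was read over 110 s.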
Glioma ERSR ind = induces the endoplasmic reticulum stress response in human glioma cells; U87-MG GRP78 promoter luciferase reporter, 16 h; Potency, µM, without a hit: at the top dose activation, actives largely listed as activators; actives 0.02% (n = 420,000); AID 602332; active = well fitted activation curve with a large enough effect; also: potency is read from the fitted curve at half-maximal effect; series mostly up to about 76 µM; % of control where 0% means no effect; nearly all actives have a fitted effect of over 35% in size
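Stably transfected U87-MG human glioma cells carrying a GRP78-based luminescent sensor were seeded at 1000 cells/well, pin-dosed with compounds and incubated 16 h. Luciferase reagent was then added, and end-point luminescence was read after 10 min at room temperature.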
TRPML1 agonist = activates the human TRPML1 channel | Q9GZU1 | TRPML1-expressing cells, Ca2+ dye fluorescence, FDSS | activation, % (concentration not given with the values) | actives 0.12% (n = 410,000) | AID 624414; in the data active = activation above about 50%; also: 0% is about no effect
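Cells: TRPML1-DL, 1X Tet inducer, ~16 h at 37 degrees C/5% CO2. Dye: ABD Ca8 no-wash + quencher, 45-90 min RT. Read: 10 s baseline, compound add, 110 s agonist phase; 54-4 EC80 (4uM final), 110 s antagonist phase.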
* = called active by the depositor; ? = inconclusive; / = not tested or not shown; ! = repeats disagree.

SMILES	TRHR PAM	TRHR agonist	TRPML1 inh	Glioma ERSR ind	TRPML1 agonist
COC(=O)[C@@H]1CCCN1Cc1ccc2c(c1)CN(Cc1cccc(Cl)c1)CCO2	/	/	/	-3%	/
COC(=O)[C@@H](c1ccccc1)N(C)S(=O)(=O)c1cccc(S(=O)(=O)N(C)[C@@H](C(=O)OC)c2ccccc2)c1	0	1	-22	-2%	74*
COC(=O)c1ccccc1-c1c2ccc(=N)cc-2oc2cc(N)ccc12	-18	198*	-23	-1%	99*
Cc1ncc(CN2CCC(C(=O)Nc3ccc(-n4cccn4)cc3)CC2)s1	30*	0	15	-3%	-1
COc1cccc(CN2CCN(C(=O)c3ccc(-c4ccccc4)cc3)CC2)c1OC	-25	-1	-3	-2%	3
Cc1cccc2cc(CN(CC3CCCO3)C(=O)c3cccc(F)c3)c(N(C)C)nc12 (configuration not stated)	/	/	/	-3%	/
O=C(CN1c2ccccc2Sc2ccccc21)NNC(=O)Nc1ccc(Cl)cc1	37*	0	-5	-3%	1
CSCCCNC(=S)Nc1ccc(N2CCOCC2)cc1N1CCOCC1	-3	1	-8	0%	0
CCOc1ccc(NC(=O)Cn2nc(Cc3ccncc3)c3ccccc3c2=O)cc1	38*	-2	-22	-2%	2
Cc1c(C#N)c(N)nc2c3c(sc12)NC(=O)CC3c1ccccc1 (configuration not stated)	36*	-2	-2	-1%	2
O=C(Nc1noc2ccccc12)c1cccc(F)c1	-6	1	-7	/	0
C=CCN(C)CC/C=C1\c2ccccc2CSc2ccccc21	-7	2	-2	-6%	0
O=C(Nc1ccc(N2CCCCC2)cc1)c1ccc2ccccc2n1	4	-1	?	5%	87*
c1ccc(-n2ncc3c(NCCN4CCOCC4)ncnc32)cc1	33*	0	-5	-1%	2
CC(C)OCCCNC(=O)Cc1ccc(NC(=O)N2CCCCc3ccccc32)cc1	36*	0	-13	-2%	-1
Cc1cc(N2CCCC2)ccc1/C=C1\NC(=S)N(C)C1=O	8	64*	-7	-2%	28
C=CCOc1ccc(/C=N\NC(N)=S)cc1	33*	-1	27	3%	1
O=C(Nc1sc2c(c1C(=O)O)CCCCC2)c1ccccc1F	-1	0	-12	3%	0
CCCn1c(SCC(=O)NC2CCCCC2)nnc1C1CC1	33*	0	-4	-3%	1
CC(=O)c1ccc(F)c(-c2cc(C)cc3c2OC(CNC(=O)c2csc(C)n2)C3)c1 (configuration not stated)	/	/	/	-3%	/
COc1ccc(C)cc1S(=O)(=O)NCCN1CCOCC1	40*	1	6	-3%	-1
CC(C)N1CC2=C(OC(N)=C(C#N)C2c2cccnc2)/C(=C/c2cccnc2)C1 (configuration not stated)	34*	0	9	-1%	3
CC(=O)Nc1ccc(S(=O)(=O)Nc2cccn(Cc3ccc(C)cc3)c2=O)cc1	33*	1	-11	-5%	0
COc1cccc(-n2c(SCC(=O)c3ccc(Cl)cc3)nc3c([nH]c4ccccc43)c2=O)c1	1	1	-16	4%	1
O=C(Cn1cncn1)N/N=C/c1ccccc1Cl	32*	1	-9	-2%	-1
SMILES	TRHR PAM	TRHR agonist	TRPML1 inh	Glioma ERSR ind	TRPML1 agonist
CCCc1nnc2n1N=C(c1ccc(OC)c(OC)c1)CS2	34*	-1	-3	-1%	0
C/C=C(\C)CN1CCc2cc(OC)c(OC)cc2C1	32*	0	-7	-3%	1
O=C(c1ccc(F)cc1)N1CCN(c2ccccn2)CC1	30*	0	7	-1%	0
CC1CN(CCc2ccccc2)C(C)C/C1=N/O (configuration not stated)	/	/	-20	-2%	1
COC(=O)[C@@H](NC(=O)C1CCCN(c2nc(C)c3ccc(C)cc3n2)C1)C(C)C (some centres not stated)	/	/	/	-4%	/
Cc1noc(/C=C/c2ccc(-c3ccccc3Cl)o2)c1[N+](=O)[O-]	10	32*	-5	-3%	5
Oc1ccc(NCc2ccccc2OCc2ccc(Cl)cc2)cc1	47*	0	-11	?	-1
CCN(CC)c1ccc(C(=O)O)cc1	0	0	-15	-2%	0
COc1ccc(-n2nnc3c(SCc4ccccc4)ncnc32)cc1	-2	1	26	4%	2
O=C(Nc1cccc(N2CCC(NCc3cnn(-c4cccc(F)c4)c3)CC2)c1)c1ccncc1	/	/	/	-3%	/
COc1ccc(C2(C(N)=O)CCCCC2)cc1OC	-6	0	10	-3%	0
CCSc1nnc(NC(=O)C(C)(C(F)(F)F)C(F)(F)F)s1	2	1	32	-6%	0
Cc1oc(-c2ccccc2NC(=O)c2cccnc2)nc1CNC(=O)c1ccc(N(C)C)cc1	/	/	/	-5%	/
COc1ccc2cc(CN(Cc3ccco3)C(=S)NCC3CCCO3)c(=O)[nH]c2c1 (configuration not stated)	2	-1	-8	-1%	3
O=C(O)c1cc(-c2ccc3c(c2)OCO3)nc2ccc(Cl)cc12	33*	0	1	-3%	0
Cc1ccc(S(=O)(=O)N(C)CC(=O)N2CCCC2)cc1	-1	0	1	-4%	-1
COc1ccccc1C(=O)N[C@@H]1c2ccccc2C2(CCN(Cc3cnn(C)c3C)CC2)[C@H]1O	/	/	/	-1%	/
COc1ccc2c(c1OC)C(=O)N1c3ccccc3SC21 (configuration not stated)	39*	0	13	4%	1
CCCCCCCCCC[n+]1ccc(/C=C/c2ccc(N(C)C)cc2)c2ccccc21	/	/	/	-11%	57*
COc1cc(/C=C2\SC(=S)N(NC(=O)c3ccccc3OC)C2=O)ccc1O	7	29	-12	12%	14
N#CN/C(=N\S(=O)(=O)c1ccccc1)c1ccccc1	37*	1	0	1%	-1
O=C(c1ccc2nccnc2c1)N1CCN(c2cccc(C(F)(F)F)c2)CC1	31*	0	-3	-4%	0
CC1CCCCN1S(=O)(=O)c1cc2c3c(c1)CC(=O)N3CCC2 (configuration not stated)	32*	0	-22	4%	-1
